# Screening data deposited in PubChem by National Center for Advancing Translational Sciences (NCATS).
# Pf Dd2 growth: Plasmodium falciparum Dd2 growth inhibition; P. falciparum Dd2 growth, SYBR Green, 72 h; Potency, µM (series often up to 28.9 µM), actives largely listed as inhibitors; hit rate 4.3% among 120,000; AID 1347417; active means well fitted inhibition curve with a large enough effect; further: nearly all actives have a fitted effect of over 65% in size
#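 Readout: SYBR Green fluorescence, 485 nm excitation, 535 nm emission, after ~16 h lysis at 37C. Before that, Dd2-infected red cells (2.5% hematocrit) grew 72 h with compound, 29 uM top final concentration.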
# A number is an active result; 0 = inactive; [ ] = dose if it differs, or a comment. This is one part of a sample in which hits are shown more often than they occur.
SMILES,Pf Dd2 growth
CNC(=O)C1CN(c2cccc(Cl)c2)C(=O)N1 (stereo unspecified),0
CCCc1nc2sc3c(N4CCCCC4)ncnc3c2c2c1CCCC2,0
O=C(NCCC1=CCCCC1)c1cn(CCCc2ccccc2)nn1,0
Cc1ccc(-c2n[nH]c3c2C(c2cccs2)N(c2ccc(Cl)cc2)C3=O)cc1 (stereo unspecified),11.2µM
Cc1cc(C(=O)NCC2(COc3cnccn3)C[C@@H](O)[C@@H](O)C2)no1 (stereo partly specified),0
CCOc1ccc(CN2CCN(c3ncnc4sc5c(c34)CC(C)CC5)CC2)cc1 (stereo unspecified),0
Cc1cc(C(=O)Nc2ccc(-n3c(C)nc4ccccc4c3=O)cc2)ccc1[N+](=O)[O-],0
N#Cc1cccc(CN2C[C@H](O)C[C@H]2c2nc(-c3ccc4c(c3)OCO4)no2)c1,0
Cc1ccc(-n2ncc(C(=O)N3CCC(c4ccccc4)C3)c2C2CCN(C(=O)OC(C)(C)C)CC2)cc1 (stereo unspecified),11.2µM
O=C1Nc2ccccc2CC12CN(Cc1cscn1)C2,0
COc1ccc(C(C)NC(=O)CN2C(=O)NC3(CCOCC3)C2=O)cc1 (stereo unspecified),0
COc1cc(NC(=O)CSc2nc(-c3ccccc3)no2)cc(OC)c1,1.1µM
CN1CCC(N(C)CC2CCCN(CCc3ccc(F)cc3)C2)CC1 (stereo unspecified),8.9µM
CC(C)CCNC(=O)C1CCC(CNS(=O)(=O)c2cccc3nsnc23)CC1 (stereo unspecified),3.16µM
O=C(NCc1ccco1)N1CCOc2ccc(CN3CCc4ccccc4C3)cc2C1,0
CCOc1ccccc1NC(=O)N1CCC[C@H]1C(=O)N1CCCCCCNC(=O)CC1,0
COc1cccc(-c2nc3c(c(SCC(=O)Nc4cccc(C)c4C)n2)Cc2c(CO)cnc(C)c2O3)c1,0
O=C(NCc1ccccn1)C1CCN(C(=O)C2(c3ccc(F)cc3)CC2)CC1,0
CN(C)CC(=O)N1Cc2ccccc2CC2(CCCN(CCc3ccccc3)C2)C1 (stereo unspecified),5µM
CN(C)C[C@@H]1CN(C)C[C@H]1NC(=O)c1cc(F)ccc1F,0
Cc1ccc(-n2ncc(C(=O)N3CCN(c4ncccn4)CC3)c2C2CCN(C(=O)OC(C)(C)C)CC2)cc1,0
O=C(N[C@H]1CO[C@H]2[C@@H]1OC[C@@H]2Nc1nccc(-c2ccc(-c3ccccc3)cc2)n1)C1CC1,0
COc1ccc(Cl)cc1C(=O)N1CC(=O)N(c2ccccc2C#N)CC1C (stereo unspecified),0
CCCn1c(C)cnc1CC1CCN(S(=O)(=O)c2ccc3c(c2)CCC3)C1 (stereo unspecified),1µM
C[C@@H]1C(=O)O[C@H]2[C@H]1CC[C@@]1(C)Cc3sc(NC(=O)NC4CCCCC4)nc3[C@@H](C)[C@H]21,11µM
SMILES,Pf Dd2 growth
O=C(CCn1ccn2nc3c(c2c1=O)CCCC3)Nc1ccc(F)cc1,0
O=C(c1ccc2c(c1)OCCO2)N1CCC(Cn2cc(CCO)nn2)CC1,0
COc1ccc(CC(=O)N[C@H](C)c2onc(C)c2C(=O)O)cc1,0
CCOC(=O)c1ccc(N2C(=O)c3n[nH]c(-c4cccs4)c3C2c2ccc(C(C)(C)C)cc2)cc1 (stereo unspecified),7.08µM
c1ccc2c(CN3CC(Oc4ccc5c(c4)OCO5)C3)cccc2c1,0
CCCCNC(=O)C1CC(=O)N(c2n[nH]c3cccc(F)c23)C1 (stereo unspecified),0
CC1=Nc2cc(C(=O)NC3CCCC3)ccc2Sc2ccc(Cl)cc21,11µM
O=C(Cc1ccc(C(F)(F)F)cc1)N1CC(COc2ccccc2)C2(C1)CN(C(=O)c1cn[nH]c1)C2 (stereo unspecified),0
Cc1noc(C)c1S(=O)(=O)NCc1cccnc1N(C)Cc1ccccc1,0
CN1C(=O)CS(=O)(=O)C12CCN(C(=O)c1ccc(F)c(F)c1)CC2,0
CN(CC(=O)O)c1ncc(CN2CCn3nc(C(O)CO)cc3C2)cn1 (stereo unspecified),0
COC(=O)c1ccccc1NC(=O)N(Cc1ccc(C)cc1)Cc1cccn1-c1nnc(N2CCCC2=O)s1,0
CCn1nc(CC(C)C)cc1C(=O)NCc1cc(-c2cccc(F)c2)no1,0
COc1cc(CNCC2CCOCC2)ccc1OCC(O)CN(C)C1CCCCC1 (stereo unspecified),13µM
C[C@@H]1CN(Cc2nc3c(n2Cc2ccccc2)C(=O)N(Cc2ccccc2F)CCN3)C[C@H](C)O1,0
CN(Cc1cccnc1)C(=O)C1C2C(=O)N(c3ccc(CCO)cc3)C[C@@]23C=C[C@@H]1O3 (stereo partly specified),0
CCc1ccc(-c2nc3c(c(SCc4ccccc4F)n2)Cc2c(CO)cnc(C)c2O3)cc1,0
CCCS(=O)(=O)N1CCC(C(=O)N2CCCCCCNC(=O)CC2)CC1,0
CC(=O)Nc1ccc(C(=O)NC2CCN(c3cc(-c4ccccc4)[nH]n3)C2)cc1 (stereo unspecified),0
N#Cc1cccc(CN2CCc3ncc(C(=O)NCCOc4ccccc4)n3CC2)c1,0
CCc1ccccc1NC(=O)N1CCC2(CC1)C(=O)N(CC(=O)NC(C)C)CN2c1ccccc1,0
Cc1cc(C)n(CCC(=O)N2CCc3c(c(C(=O)N4CCOCC4)nn3CCc3ccccc3)C2)n1,0
O=C(c1cc(-c2ccccc2F)n[nH]1)N1CCC2(CCCN(Cc3ccccc3F)C2)C1 (stereo unspecified),8.9µM
COC(=O)c1cc(N2CCC(C(C)N3CCN(C)CC3)CC2)ncn1 (stereo unspecified),0
O=C(CN1C(=O)COc2ccc(C(=O)COc3ccc(F)cc3)cc21)Nc1ccccc1,0
SMILES,Pf Dd2 growth
CCc1ccccc1NC(=O)Cn1nnc(C(=O)NCc2ccccc2Cl)c1N,0
COCCn1c(C)cnc1CC1CCCN(C(=O)C2(c3ccc(OC)cc3)CC2)C1 (stereo unspecified),0
CCN1c2cc(C(=O)Nc3ccc(OC)cc3OC)ccc2C(=O)N2CCCC21 (stereo unspecified),0
Cc1cccc(C(=O)N2C[C@@H](CO)[C@H](c3nc(C4CC4)no3)C2)n1,0
Cc1ccc(-c2cc(C(=O)N3CCC(Cc4nncn4C(C)C)CC3)c3ccccc3n2)cc1C,5.01µM
COCC1CN(Cc2cccc(C#N)c2)CC12CCNCC2 (stereo unspecified),0
CN1CCN(Cc2nc(C3(O)CCN(C4COC4)CC3)cs2)CC1,0
COc1ccc(OC)c(CNC(=O)c2ccc3c(c2)c(C)c(C)n3C)c1,0
COCCN1CCC(CN(Cc2ccncc2)C(=O)c2scnc2C)CC1,0
Cc1nc(NC(C)c2nc(-c3cccnc3)no2)c2cccnc2n1 (stereo unspecified),3.5µM
Oc1ccccc1CN1CCOC[C@H]1c1ncc(-c2ccc(F)cc2F)[nH]1,3.16µM
CS(=O)(=O)N1CCCC(C(=O)NC2CCN(Cc3ccccc3)CC2)CCNC(=O)CC1 (stereo unspecified),0
Cc1noc(C2CC3(CCN(C(=O)COc4ccc(F)cc4)CC3)CN2C)n1 (stereo unspecified),0
Cc1nn(-c2ccc(F)cc2)c(C)c1[C@@H]1C=C[C@@H](NS(=O)(=O)c2cccs2)C1,0
c1cc(-c2noc([C@@H]3CCCN3C3CCC3)n2)cc(N2CCOCC2)n1,0
C=Cc1ccc(CSc2nnc(C)n3c2cc2occc23)cc1,0
COc1nccnc1NC1CCN(C(=O)NC2CCCCC2)CC1,0[5.79 µM]
CCN1CCN(Cc2cn(-c3ccccc3F)nc2-c2cc(C)sc2C)CC1,11µM
CCOc1ccc(-c2cc3c(=O)n(CCNC(=O)c4ccc(Cl)cc4)ccn3n2)cc1,0
